# Results published in PubChem BioAssay AID485294 (National Center for Advancing Translational Sciences (NCATS), 2010).
# Out of some 370,000 compounds screened, about 150 (0.041%) were called active. Inconclusive results (about 14%) are left out. The entries come from a sample that favours actives as a whole. A number with no mark means an inactive call. Calls come from the whole dose curve; as a rule, active = well fitted inhibition curve with a large enough effect; inconclusive = small, poorly fitted or top-dose-only effect; inactive = flat fitted curve, though single readings scatter.
# Molecular target: Beta-lactamase (Escherichia coli (strain K12)) (UniProt P00811)
# Sequence (P00811 whole entry, looked up): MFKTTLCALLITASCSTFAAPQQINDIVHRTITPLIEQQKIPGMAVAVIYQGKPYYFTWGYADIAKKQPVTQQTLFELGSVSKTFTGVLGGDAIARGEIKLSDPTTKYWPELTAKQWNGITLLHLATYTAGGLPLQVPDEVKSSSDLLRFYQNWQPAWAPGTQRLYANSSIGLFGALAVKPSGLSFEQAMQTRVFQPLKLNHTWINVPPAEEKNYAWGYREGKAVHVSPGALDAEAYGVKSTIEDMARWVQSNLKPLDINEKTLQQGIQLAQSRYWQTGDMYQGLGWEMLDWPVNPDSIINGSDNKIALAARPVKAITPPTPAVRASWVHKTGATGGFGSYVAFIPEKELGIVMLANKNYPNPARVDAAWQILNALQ
# Experiment: qHTS Inhibitors of AmpC Beta-Lactamase (assay with detergent); note: nearly all actives have a fitted effect of over 25% in size;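 for activity change, negative = inhibition: 0% = no-compound wells and -100% = no-enzyme wells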
# Details: AmpC hydrolysis of nitrocefin, absorbance 480 nm, 0.01% Triton; series mostly up to 114 µM; activity change, negative = inhibition: at the top concentration
# Protocol: NIH Molecular Libraries Probe Production Network [MLPCN] NIH Chemical Genomics Center [NCGC] Assay Provider: Professor Brian Shoichet, UCSF Assay Overview: This aggregation profiling approach exploits the sensitivity of aggregate formation to detergent. Inhibition of b-lactamase is measured in the presence and absence of 0.01% Triton X-100. This particular assay had the prescence of 0.01% Triton X-100. See Pubchem assay "Promiscuous and Specific Inhibitors of AmpC Beta-Lactamase (assay without detergent)" for related screen. Compounds that inhibit only in the absence of detergent are considered likely promiscuous aggregators. A screen of 1,030 compounds was performed in Brian Shoichet's lab in 96-well format. AmpC activity was measured by following the absorbance at 480 nm. Nitrocefin is a chromogenic substrate: while nitrocefin is yellow (lmax 390 nm), the product of its hydrolysis is red (lmax 486 nm, 17,000 M-1). AmpC beta lactamase was provided by Shoichet Lab, UCSF.
# Buffer: 20 mM phosphate buffer, pH 7.0 Triton X-100: No Detergent screen: 0.0001%, Detergent screen: 0.01%. Reagents/Controls: Buffer in columns 3 and 4 as negative control (no enzyme). 5.3 nM AmpC in columns 1, 2, 5-48. Titration of UCSF compound 9 control (from 10 mM, then 1:2) pin-transferred to column 2. Column 1 is neutral (100% activity). Assay Steps: Six uL of reagents were dispensed to 1536-well Greiner black clear bottom plates. Compounds and controls (23 nL) were transferred via Kalypsys PinTool. The plates were incubated for 15 min at room temperature, and then 2 uL of 800 uM solution of nitrocefin was added to start the reaction. The plates were immediately transferred to and read every 20 seconds for 4 min on ViewLux (Perkin-Elmer) High-throughput CCD imager using 480 nm absorbance protocol. During dispense, reagent bottles were kept submerged into 4 deg C water bath. Keywords: NIH Roadmap, MLSCN, MLI, MLSMR, qHTS, NCGC, AmpC Beta-Lactamase, Aggregation
# Potency is the fitted concentration of half-maximal effect.
Structure (SMILES),"activity change, negative = inhibition [%]",Potency
CCOC(=O)c1c(CNCc2ccccc2F)c2sc(C)cc2n1C,-3.41,
Cc1ccccc1C(=O)OC1OC(=O)C(Cl)=C1Nc1ccccc1 (stereo unspecified),,14.1 µM (active)
COc1ccc(-c2cc(C(F)(F)F)n3nc(-c4ccccc4)cc3n2)cc1OC,0.338,
O=C(Cn1c(-c2cccs2)cc2ccccc21)NCCc1ccc(Cl)cc1,0.161,
CC(C)c1ccc(C2CC(=O)N3CN(C4CCCCC4)CSC3=C2C#N)cc1 (stereo unspecified),-6.41,
O=C(Nc1ccc2nc(SCCOc3ccccc3)sc2c1)c1ccco1,13.9,
CCOc1cc(C2C(C(=O)OC)=C(C)NC3=C2C(=O)c2ccccc23)ccc1O (stereo unspecified),-0.36,
O=C(Nc1ccc(Br)cc1)c1ccc(Br)c(S(=O)(=O)NCc2ccccc2)c1,-1.49,
COc1cc(-c2cc3n(C)c(C)c(CCC(=O)Nc4ccc(F)cc4)c(=O)n3n2)cc(OC)c1OC,-3.72,
Cc1ccc(-c2cn3c(n2)sc2cc(C(=O)NCc4cccs4)ccc23)c(C)c1,13.4,
O=C(CSc1nnc(-c2ccccc2F)o1)Nc1cccc(C(F)(F)F)c1,-2.35,
CCOc1ccc(/C=C(\C#N)c2nc3ccccc3c(=O)[nH]2)cc1OC,-3.18,
COCCn1c(CCC(=O)Nc2cc(C)ccc2C)nc2cccnc21,17.5,
CCCN(CCC)CCNC(=O)c1ccc2c(c1)NC(=O)C(CS(=O)(=O)Cc1cccc(Br)c1)N2 (stereo unspecified),4.65,
O=S(=O)(c1ccc2nc(NCc3ccccc3Cl)ccc2c1)N1CCCCC1,-1.11,
COc1cc(NS(=O)(=O)c2ccc3c(c2)OCC(C(=O)N2CCCC2)O3)cc(OC)c1 (stereo unspecified),-1.24,
O=C(c1cccs1)c1cn(CCOc2ccc(Cl)cc2)c2ccccc12,-3.12,
Clc1ccc(CSc2nncn3c2cc2occc23)cc1,-10.9,
COc1ccc(OC)c(NC(=O)Cn2c(=O)n(Cc3ccccc3)c(=O)c3ccccc32)c1,5.51,
COc1cc(NC(=O)Cn2c(=O)n(Cc3ccco3)c(=O)c3oc4ccccc4c32)cc(OC)c1,-0.207,
Cc1ccc(NC2=C(Cl)C(=O)OC2OC(=O)c2ccccc2C)cc1 (stereo unspecified),,6.31 µM (active)
CSc1nc(=O)c2c(n1C)NC(=O)CC2c1ccccc1OC(C)C (stereo unspecified),5.75,
CCOc1cccc(NC(=O)CSc2ncc(-c3ccc(Cl)cc3)[nH]2)c1,14.7,
Cc1ccccc1OCc1ccc(-c2nc(C#N)c(N3CCCCC3)o2)o1,0.568,

Structure (SMILES),"activity change, negative = inhibition [%]",Potency
CCC(=O)N1CCc2cc(Br)cc(S(=O)(=O)Nc3ccc(C)cc3C)c21,4.3,
CCOc1ccc(-c2n[nH]c3c2C(c2ccccc2OC)N(c2ccc(Br)cc2)C3=O)cc1 (stereo unspecified),-2.45,
CCCNc1ncnc2c1c(-c1ccccc1)cn2-c1ccc(OCC)cc1,7.73,
CCOC(=O)c1ccc(N2C(=O)c3[nH]nc(-c4ccccc4)c3C2c2ccc(C(C)C)cc2)cc1 (stereo unspecified),2.4,
COc1cccc(N(C(=O)CNC(=O)c2ccco2)C(C(=O)NC2CCCCC2)c2cccnc2)c1 (stereo unspecified),-8.32,
Cc1ccc(CNS(=O)(=O)c2ccc(-c3cc(C(F)(F)F)on3)s2)cc1,-0.38,
CSc1ccc(CCNC(=O)c2cc(C)nc3c2c(C)nn3-c2cccc(F)c2)cc1,0.607,
Cc1nn(Cc2ccc(F)cc2)c(C)c1NC(=O)c1cc(CC(C)C)on1,-7.87,
CCCn1c(=N)c(C(=O)NCc2ccccc2)cc2c(=O)n3cccc(C)c3nc21,6.68,
Cc1c(NC(=O)Nc2ccc(F)c(Cl)c2)c(=O)n(-c2ccccc2)n1C,10.1,
COCCCNC(=O)c1ccc(NC(=O)c2nsc3ccccc23)cc1,1.67,
CCC(CC)c1nn2cc(-c3ccccc3)nc2s1,6.01,
COc1ccc(CCNc2ncnc3onc(-c4ccc(Cl)cc4)c23)c(OC)c1,9.52,
CCN(C(=O)c1sc2cc(OC)ccc2c1Cl)c1ccccc1,1.06,
Cc1ccc(Cl)cc1NC(=O)CSc1nc2ccccc2nc1Cc1ccccc1,21.3,
CCOC(=O)c1sc(NC(=O)/C=C/c2ccc(C(C)C)cc2)c(C(=O)OCC)c1C,-0.936,
COc1ccc(-c2cc(C(F)(F)F)nc(SCC(=O)N(C)Cc3ccccc3)n2)cc1OC,-4.17,
O=C(COc1ccccc1F)Nc1ccc(C(=O)OCc2cc(=O)n3nc(C4CC4)sc3n2)cc1,2.62,
O=C(Nc1c(C(=O)N2CCN(c3ccc(F)cc3)CC2)oc2ccccc12)c1ccco1,6.2,
Cc1ccc(OCCSc2nc(-c3cccs3)nc3cc(=O)[nH]n23)cc1Cl,1.08,
O=C(CCc1ccccc1)NCc1ccc2c(c1)CCN2C(=O)c1ccccc1,3.58,
COc1ccccc1-c1cc2nc(C)c(CCC(=O)NC3CCCCC3)c(C)n2n1,7.96,
CCCCN1CC(c2nc3ccccc3n2CCCCOc2ccc(C)cc2C)CC1=O (stereo unspecified),20.3,
Cc1oc2ncnc(N3CCOCC3)c2c1C(=O)NCCc1ccccc1,18.8,

Structure (SMILES),"activity change, negative = inhibition [%]",Potency
CCCN(C(=O)Cn1cc(S(=O)(=O)N2CCN(c3ccccc3F)CC2)c2ccccc2c1=O)c1cccc(C)c1,15.1,
Cc1cccc(N2CCN(C(=O)c3oc(=O)c4ccccc4c3-c3ccccc3)CC2)c1C,-1.7,
CCOc1ccc(CNC(=O)CCc2c(C)nn(-c3ccc(N4CCCCC4)nn3)c2C)cc1,21.5,
CC(=O)N1CCCc2cc(S(=O)(=O)Nc3ccc(Cl)cc3F)ccc21,-0.767,
CCc1ccccc1NC(=O)Cn1c(=O)n(CC2CCC(C(=O)NCCc3ccccc3)CC2)c(=O)c2ccccc21 (stereo unspecified),-3.1,
CSc1ccccc1-c1nnc(NC(=O)c2ccc3c(c2)OCCO3)o1,5.64,
N#Cc1cccc(CN2CCC(=O)N(CCO)CC2)c1,-1.68,
Cc1ccc(S(=O)(=O)c2c(Nc3cccc(Cl)c3)sc(C(=O)c3ccc4c(c3)OCO4)c2N)cc1,28.1,
Cc1cc(Nc2cccc(C(F)(F)F)c2)nc2ccc(NC(=O)c3ccc(=O)[nH]c3)cc12,1.63,
CC(C)c1ccc(NS(=O)(=O)c2ccc3[nH]cc(C(=O)NC4CCCC4)c(=O)c3c2)cc1,7.5,
CCn1c2ccccc2c2nnc(N3CCN(c4cc(C)ccc4C)CC3)nc21,21,
O=C(CN1C(=O)COc2ccc(S(=O)(=O)N3CCCCCC3)cc21)N1CCN(c2cccc(C(F)(F)F)c2)CC1,3.1,
CCc1ccc(NC(=O)c2cnc3c(-c4ccccc4)c(C)nn3c2C)cc1,6.28,
Cc1ccc(Cl)cc1N1CCN(C(=O)c2cccn3c(=O)c4cc(Cl)ccc4nc23)CC1,7.06,
COc1ccc(Cn2ccnc2SCC(=O)Nc2ccc3c(c2)OCO3)cc1,5.64,
O=C(CN1CCCC1)N1CCN(c2ccccc2)CC1,1.31,
CC1=C(c2ccc(C)cc2)S(=O)(=O)NC1=NCCCN1CCN(c2cc(C)ccc2C)CC1,19.9,
O=P(O)(CN1CCCCC1)CN1CCCCC1,-0.346,
COc1ccccc1C(=O)Nc1c(C(=O)Nc2ccc(C)cc2)oc2ccccc12,-6.46,
Cn1cc(C(=O)NCc2ccccc2F)cn1,-0.872,
Cc1ccc(CNC(=O)CCc2c(C)nn(-c3ccc(N4CCCC4)nn3)c2C)cc1,9.01,
CCn1c(CN2CCC(C)CC2)nc2cc(NC(=O)c3ccccc3[N+](=O)[O-])ccc21,22.8,
CCC1=Nc2cc(C(=O)NCCCOC(C)C)ccc2Sc2ccc(C)cc21,-0.0613,
O=C(CSc1nccn1-c1ccc(F)cc1)Nc1cccc2ccccc12,0.247,

Structure (SMILES),"activity change, negative = inhibition [%]",Potency
CCOC(=O)c1c(S(=O)(=O)N2CCC(C(=O)NCc3ccccc3OC)CC2)c(C)n(C)c1C,6.8,
CCOc1cc(CNC(=O)c2sc3ncnc(N(C)C4CCCCC4)c3c2C)ccc1OC,-0.364,
CCOC(=O)c1ccc(N2C(=O)c3n[nH]c(C)c3C2c2ccc(O)c(OC)c2)cc1 (stereo unspecified),0.532,
COc1ccc(-c2nc3nc(C)cc(C)n3c2Nc2c(C)cccc2C)cc1,8.99,
Cc1ccc(NC(=O)c2cc3cc(C)ccc3n2C)cc1,-3.66,
O=C1OC(OC(=O)c2ccccc2Br)C(N2CCOCC2)=C1Cl (stereo unspecified),,10 µM (active)
COc1ccc(-c2nc(C)c(CCNC(=O)c3ccc(C(F)(F)F)cc3)s2)cc1OC,5.88,
CCN(CC)S(=O)(=O)c1ccc2c(c1)N(CC(=O)NCC(C)c1ccccc1)C(=O)CO2 (stereo unspecified),18.7,
COc1ccc(-c2nc3ccccc3s2)cc1NC(=O)COc1ccccc1C,1.82,
CC1CCCN(Cc2c(O)ccc3c(=O)c(Oc4ccc(C(C)(C)C)cc4)c(C(F)(F)F)oc23)C1 (stereo unspecified),-1.79,
CCN(CCCNC(=O)c1ccc(Sc2ccc(C)cc2)c(NC(C)=O)c1)c1cccc(C)c1,11,
CCOc1ccc(NC(=O)CCc2c(C)nn(-c3ccc(N4CCCC4)nn3)c2C)cc1,-8.16,
CC(C)c1cc(CN2CCOCC2)cc(C(C)C)c1O,1.24,
CN1C(=O)/C(=N/OC(=O)c2ccccc2Br)c2ccccc21,,35.5 µM (active)
CNc1ccc(-c2nc(-c3ccco3)no2)cc1[N+](=O)[O-],-1.26,
COc1ccc(-c2cccc(NS(=O)(=O)c3cc(C)c(OC)c(C)c3C)c2)nn1,11.2,
Cc1ccc(C)c(NC(=O)C2CCCN(S(=O)(=O)c3cn(C)cn3)C2)c1 (stereo unspecified),1.52,
CCn1c(C(=O)Nc2cc(Cl)ccc2C)cc2sc(Cl)cc21,16.5,
Cc1cc2c(cc1S(=O)(=O)CCC(=O)Nc1ccc(OC(F)(F)F)cc1)OCC(=O)N2,24.8,
Cc1ccc(-n2c3nc(=O)[nH]c(=O)c-3cc3c(Cl)cccc32)cc1,17.3,
CC(C)(C)NC(=O)C(c1ccncc1)N(C(=O)CNC(=O)c1ccco1)c1ccc2c(c1)OCO2 (stereo unspecified),-14.3,
Nc1ccc(Nc2cc(O)c3ncccc3c2)cc1,-4.05,
CC(C)(C)c1ccc(S(=O)(=O)N2CCN(C(=O)c3cc(-c4ccc(Br)cc4)n[nH]3)CC2)cc1,9.24,
O=c1cc2nc(-c3ccccc3)nc(SCCOc3ccc(Cl)cc3)n2[nH]1,-0.807,
